ABHD5 PLIN5 PPI: ABHD5-PLIN5 interaction inhibitors, primary screen, cell lysate, split luciferase complementation, luminescence | Split G. princeps luciferase complementation, 4 h | inhibition, % at 4 µM | hit rate 0.78% among 360,000;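 active means inhibition above the mean inhibition across every tested compound plus 3 SD, cut at about 22% in these data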;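 further: 0% = DMSO only wells and the 100% control is not disclosed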
UHRF1 MBD2 ctr: UHRF1 methylated DNA binding inhibitors, primary screen, counter-screen for MBD2 inhibitor project, biochemical, TR-FRET, human UHRF1, single concentration; E3 ubiquitin-protein ligase UHRF1 (Homo sapiens), Q96T88; UHRF1 binding to methylated oligo; inhibition, % at 4.4 µM; hit rate 0.75% among 370,000; AID 687016, 2013; in the data active means inhibition above about 21%;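 further: UHRF1 SRA domain binding a hemimethylated CpG hairpin DNA probe; 0% = median of test compound wells and 100% = reference inhibitor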
PRMT1 FP inh: PRMT1 methyltransferase inhibitors, primary screen, biochemical, fluorescence polarization. Protein arginine N-methyltransferase 1 (Homo sapiens), Q99873. recombinant PRMT1, activity-based probe fluorescence polarization. inhibition, % at 2.79 µM. hit rate 1.3% among 370,000;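 active means inhibition above about 21% made by adding two undisclosed values, limit read from the data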
rCAG binder: binders of r(CAG) RNA repeats, primary screen, biochemical, fluorescence | r(CAG) RNA repeat, TO-PRO-1 dye displacement fluorescence | inhibition, % at 3 µM | hit rate 1.3% among 370,000 | AID 651821, 2012;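 active means inhibition above the plate cutoff, the mean of all test compounds on that plate plus 3 SD, cut at about 35% in these data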;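 further: 0% = DMSO alone and 100% = 100 µM mitoxantrone as full dye displacement; higher means more dye released from RNA so lower well fluorescence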
LEDGF integ inh: blockers of LEDGF/p75-dependent integrase strand transfer – biochemical, TR-FRET, high throughput, primary screen; AID 743269, 2014; TR-FRET IN-LEDGF/p75 DNA integration, Eu/Cy5; inhibition, % at 3.7 µM; HIV-1 integrase (with human LEDGF/p75); hit rate 0.64% among 370,000;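 active means inhibition above the screen-wide mean plus 3 SD, cut at about 13% in these data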;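 further: signal is the Cy5 over europium emission ratio at 671 and 618 nm; 0% = plate median of compound wells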
MBD2 inh: inhibitors of MBD2 binding to methylated DNA, primary screen, biochemical, TR-FRET, DNA-binding domain, human; inhibition, % at 4.4 µM; Methyl-CpG-binding domain protein 2 (Homo sapiens), Q9UBB5; MBD2 binding to methylated oligonucleotide; hit rate 0.31% among 370,000; in the data active means inhibition above about 13%
Target sequence (Q9UBB5 whole entry, looked up, the tested form may be a part): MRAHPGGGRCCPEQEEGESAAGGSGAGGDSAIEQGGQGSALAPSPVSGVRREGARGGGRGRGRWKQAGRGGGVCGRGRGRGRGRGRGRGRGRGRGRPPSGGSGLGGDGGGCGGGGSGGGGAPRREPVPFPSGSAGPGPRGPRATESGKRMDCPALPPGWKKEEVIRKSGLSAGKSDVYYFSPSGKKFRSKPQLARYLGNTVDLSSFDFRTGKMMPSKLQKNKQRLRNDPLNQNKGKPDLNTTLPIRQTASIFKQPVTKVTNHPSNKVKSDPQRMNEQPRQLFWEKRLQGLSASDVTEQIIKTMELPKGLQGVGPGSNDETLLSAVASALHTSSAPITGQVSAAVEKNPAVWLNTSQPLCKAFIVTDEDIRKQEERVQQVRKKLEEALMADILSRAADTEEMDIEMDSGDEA
ABHD5 PLIN5 conf: ABHD5-PLIN5 interaction inhibitors, confirmation, biochemical, luminescence. shares compounds with ABHD5 PLIN5 PPI. inhibition, % at 4 µM. hit rate 67% among 2,200; in the data active means inhibition above about 23%;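 further: 0% = DMSO vehicle wells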
HNF4 split-luc: HNF4 dimerization inhibitors, counter-screen for ABHD5-PLIN5 interaction inhibitor project, biochemical, split-luciferase complementation, luminescence. inhibition, % at 4 µM. shares compounds with ABHD5 PLIN5 PPI. hit rate 77% among 2,200. AID 651674, 2012;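 active means mean inhibition across replicate wells exceeding the computed hit threshold, cut at about 13% in these data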;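 further: light from luciferase halves that rejoin when HNF4 fusion proteins dimerize; 0% = DMSO only wells and the 100% control is not given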
* hit, by the source's call; . = no result shown; ! = repeats disagree. Rows were chosen to be rich in hits. Some 4.1% of all compounds tested hit in one or more screens of this group.

SMILES | ABHD5 PLIN5 PPI | UHRF1 MBD2 ctr | PRMT1 FP inh | rCAG binder | LEDGF integ inh | MBD2 inh | ABHD5 PLIN5 conf | HNF4 split-luc
O=c1c(-c2ccco2)nc2ccccc2n1C(c1ccccc1)c1nc2ccccc2[nH]1 (configuration not stated) | 35.7* | -7.4 | 10.3 | 29.1 | 2.6 | -6.3 | 28.0* | 16.2*
CCN(CC)Cc1cc(Nc2c3ccccc3nc3c4ccccc4n(C)c23)cc(CN(CC)CC)c1O | 26.8* | 19.6 | 44.6* | 12.8 | 8.9 | 5.8 | 43.7* | 28.5*
O=C(Cn1nnc(-c2ccncc2)n1)Nc1ccc(Cl)cc1 | . | 0.8 | -8.9 | 2.2 | 4.1 | -0.9 | . | .
CC(=O)Nc1ccc(SCCN2CC[C@@H](O)CCC2=O)cc1 | 4.0 | -2.0 | -1.9 | 3.3 | -2.6 | -4.7 | . | .
COC(=O)C1=C(C)N(Cc2ccco2)C(=O)/C1=C\c1ccc([N+](=O)[O-])cc1 | 69.7* | -0.3 | 23.6* | 13.0 | 7.1 | 1.3 | 98.4* | 95.2*
Cc1cc(C)c(NC(=O)CN2CCN3CCCC3C2)c(C)c1 (configuration not stated) | 31.5*! | -3.7 | 0.6 | -1.0 | 1.9 | -4.2 | 33.2* | 1.4
CCCCNC(=O)Nc1ccc2c(c1)N(C)C(=O)c1ccccc1S2 | 49.9* | -1.4 | 0.1 | 2.3 | -2.7 | 5.5 | 68.1* | 4.1
CC1=NOC(=O)/C1=C\c1ccc(-c2cccc(Cl)c2)o1 | 51.5* | . | . | . | . | . | 99.2* | 105.9*
O=C1C(=C(I)I)c2ccccc2-c2ccccc21 | 43.3* | -0.5 | 12.2 | 7.3 | -20.4 | -3.9 | 101.2* | 101.8*
O=C(CSc1nnc(-c2cccnc2)n1Cc1ccco1)Nc1ccc(Cl)c(Cl)c1 | . | -5.1 | 6.5 | 6.4 | -1.8 | 4.1 | . | .
Cc1ccc(-c2c[n+](CC(=O)Nc3nc(-c4ccc(F)cc4)cs3)c3n2CCC3)cc1 | 25.0* | 1.5 | 0.2 | 31.8 | -2.5 | 1.8 | 15.5 | 8.1
Cn1c(Cl)cnc1C1CC(=O)c2cc(Cl)ccc2O1 (configuration not stated) | 32.5* | 1.9 | 3.8 | 2.5 | 0.3 | -1.9 | 20.4 | 48.7*
COc1cccc(C2=NNC(=NCc3ccccc3)SC2)c1 | -7.4 | 0.2 | 3.3 | 6.4 | -2.3 | -3.2 | . | .
C=C[C@]1(C)C[C@@H](OC(=O)CSCCN(CC)CC)[C@]2(C)C(C)CC[C@]3(CCC(=O)[C@H]32)[C@@H](C)[C@@H]1O (some centres not stated) | 23.4*! | 0.6 | -0.1 | -3.2 | -3.4 | -0.5 | 33.1* | 1.0
C#CCN(C[C@@H]1[C@@H](OC(=O)NCC2CCCCC2)[C@@H](OC(=O)NCC2CCCCC2)CN(C(=O)OC(C)C)N1C(=O)OC(C)C)S(=O)(=O)c1ccc(C)cc1 | 13.9 | -2.2 | -1.5 | 15.4 | -2.8 | -3.3 | . | .
CC(=O)Oc1c(Cl)c(N2CCOCC2)c(OC(C)=O)c2ccccc12 | 35.7* | -2.3 | -0.4 | -5.2 | -2.9 | 2.9 | 79.1* | 7.6
COc1ccc(S[C@]2(C(=O)N3CCN(c4ncccn4)CC3)CC(=O)N(P(=O)(OC)OC)[C@@H]2c2ccc(OC)cc2)cc1 | . | 1.9 | 12.4 | 2.1 | 5.9 | 1.2 | . | .
CCC(c1nc2ccccc2[nH]1)n1c(=O)c(-c2ccco2)nc2ccccc21 (configuration not stated) | 37.5* | -5.3 | 16.8 | 25.6 | 3.6 | 1.1 | 58.6* | 23.5*
COCCN(C(=O)COC(=O)Cc1coc2cc(C)ccc12)c1c(N)n(Cc2ccccc2)c(=O)[nH]c1=O | -6.8 | 3.0 | -0.3 | 3.2 | 6.8 | 1.1 | . | .
COC(=O)C1=C(C)N(Cc2cccc(C(F)(F)F)c2)C(=NCc2cc(OC)c(OC)c(OC)c2)NC1c1ccccc1C(F)(F)F (configuration not stated) | . | 0.1 | -1.8 | 2.7 | 2.8 | -0.9 | . | .
CCOC(=O)c1c(NC(=S)NCc2ccccc2)sc2c1CCN(C(=O)OCC)C2 | 3.7 | -4.8 | -1.9 | 6.5 | 6.8 | 2.4 | . | .
C#CCOCCOCCOCCNc1nc(N2CCOCC2)nc(N2CCN(C(=O)[C@H](CCC(=O)O)n3cc(C(N)CC(C)C)nn3)CC2)n1 (some centres not stated) | . | 7.6 | 9.9 | . | -3.7 | 11.1 | . | .
Cc1ccc(Cl)cc1-n1c(=O)cc(N2CCN(C(=O)c3ccco3)CC2)[nH]c1=O | 23.2* | 3.0 | 1.4 | 4.3 | -0.7 | 4.3 | 5.0 | 4.0
O=C(c1ccco1)N1CCN(S(=O)(=O)c2ccc(Oc3ccccc3)cc2)CC1 | 49.6* | -3.5 | -2.5 | -5.4 | 1.9 | -9.8 | 8.3 | 17.6*
COc1ccc(C(=O)NCCNc2nc3ccc(C)cc3cc2C#N)cc1OC | 85.5* | -3.8 | -1.2 | -0.7 | 6.8 | -8.3 | -1.5 | 12.6*
SMILES | ABHD5 PLIN5 PPI | UHRF1 MBD2 ctr | PRMT1 FP inh | rCAG binder | LEDGF integ inh | MBD2 inh | ABHD5 PLIN5 conf | HNF4 split-luc
CC(C)N(c1cc(=O)nc2ccccn12)C(C)C | . | 0.5 | 2.0 | 3.6 | -3.1 | 5.5 | . | .
O=C1/C(=C/C=C/c2ccccc2)Oc2c1ccc(O)c2CN1CCN(CCO)CC1 | 30.7* | 9.0 | 21.4* | -20.5 | 7.2 | 5.0 | 17.7 | 17.8*
Cc1cccc(C)c1NC(=O)C(c1ccccc1)n1c(=O)c(-c2ccco2)nc2ccccc21 (configuration not stated) | 88.1* | -2.7 | 12.3 | 30.9 | 1.4 | 1.6 | 56.0* | 22.6*
N#CCCn1cc(/C=C2\NC(=S)N(c3ccccc3)C2=O)c(-c2ccc(F)cc2)n1 | 5.5 | 0.5 | -1.8 | 19.4 | -0.5 | 2.3 | . | .
O=C(/C=C/c1cccc(O)c1)c1cccnc1 | 46.5* | 0.6 | 8.1 | -4.6 | -2.7 | 2.7 | 70.1* | 64.0*
O=C(NC1CCCCN(Cc2ccc(Cl)cc2)C1=O)c1ccc(Cl)cc1Cl (configuration not stated) | . | -2.3 | -3.0 | 1.9 | 0.5 | 1.3 | . | .
COc1ccc2c(c1)[C@@]1(NCCc3c1[nH]c1ccc(OC)cc31)C(=O)N2C | . | -1.4 | -7.0 | 1.3 | 2.7 | -1.7 | . | .
COC(=O)CC#C[C@H](C)[C@@H](NS(C)(=O)=O)C1CCCCC1 | . | -0.9 | -1.9 | 5.9 | -1.6 | -2.7 | . | .
CCC[C@H](/C=C/C(=O)OC(C)(C)C)Sc1ccc(N)cc1 | . | -0.4 | 3.9 | 1.5 | -0.7 | -2.2 | . | .
COc1cccc(CNC(=S)OC2CCC23CCC(c2ccccc2)CC3)c1 (configuration not stated) | . | 1.5 | 7.6 | 7.0 | -2.6 | 3.0 | . | .
O=C(Cn1cc(COc2c(F)c(F)cc(F)c2F)nn1)c1ccc(O)cc1 | 30.9* | 19.9 | 8.0 | 3.1 | 6.9 | 10.5 | 45.1* | 34.6*
